Data taken from PubChem BioAssay AID720513 (Broad Institute, 2013).
Hit rate of the full screen: of about 2,100 compounds, about 480 (23%) were called active. Roughly 5% stayed inconclusive and do not appear here.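 How the source made its calls: active means fitted curve reaches 40% activation at or below the top valid concentration, in every replicate test; inconclusive means replicate tests disagree on the call; inactive means the rest, including activity in the opposite direction.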 These entries were drawn from the full list. Measured potencies and affinities stand elsewhere.

Experiment: activators raising PGC1a acetylation in cells, dose response, cell-based, cherry-picked samples, set 6 (AID 720513);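 further: cells made to overexpress flag tagged PGC1a plus GCN5 acetyltransferase by viral infection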
Conditions: U2OS PGC1a acetylation AlphaLISA, overnight, 0 = neutral, -100 = inhibitor control; series mostly up to 19.5 µM; activation (acetylation increase): at the top concentration

Activation (acetylation increase), inactive:
O=C(C1CCCO1)N1CCN(Cc2c(O)ccc3ccccc23)CC1 (stereo not given) 12.8%, C[C@@H]1CCCCO[C@H](CN(C)Cc2ccc(C(F)(F)F)cc2)[C@H](C)CN([C@@H](C)CO)C(=O)c2cc(NC(=O)NC3CCCCC3)ccc2O1 28%, COc1cccc(-c2noc(C3CCCN(C(=O)Cc4ccccc4)C3)n2)c1 (stereo not given) 29.8%, COc1ccc(CN(Cc2cccn2C)S(=O)(=O)c2ccccc2)cc1 30.6%, C[C@H](CO)N1C[C@H](C)[C@H](CN(C)Cc2ccccc2)Oc2cc(Br)ccc2S1(=O)=O -7.01%, C[C@H]1CN([C@@H](C)CO)S(=O)(=O)c2ccc(Br)cc2O[C@H]1CN(C)S(C)(=O)=O 2.73%, COc1ccccc1C(NC(C)=O)c1cc(Cl)c2cccnc2c1O (stereo not given) 10.3%, CC(c1ccco1)N(C(=O)c1cc(Cl)cc(Cl)c1)c1ccccn1 (stereo not given) 27.1%, Cc1ccc(CN(C(=O)Cn2nnc3ccccc32)C(C(=O)NCc2ccco2)c2cccs2)cc1 (stereo not given) -24.9%, CC(=O)c1cccc(-c2ccnc3c2CC(C(=O)NCc2ccco2)O3)c1 (stereo not given) 4.41%, C[C@H](CO)N1C[C@H](C)[C@H](CN(C)S(=O)(=O)c2cn(C)cn2)OCCCC[C@H](C)Oc2ccc(NC(=O)Nc3cccc4ccccc34)cc2C1=O -7.46%, Clc1ccc(C(c2ccccc2Cl)C(Cl)Cl)cc1 (stereo not given) 6.49%, CC(C)Cc1nn2c(=O)cc(O)nc2s1 16.5%, Cc1ccc(S(=O)(=O)C(NC(=O)c2ccccc2)=C(Cl)Cl)cc1 32.9% [at 10 µM], Cc1cc(OCC(=O)O/N=C(\N)c2ccccc2)cc(C)c1Cl 4.64%, Cc1ccc(C(CC(=O)O)NC(=O)CCNC(=O)c2ccco2)cc1 (stereo not given) 29.7%, CC(C)CC#Cc1ccc2c(c1)O[C@H](CN(C)Cc1ccccc1)[C@@H](C)CN([C@H](C)CO)S2(=O)=O -68.5%, COc1cc(-c2cnc3c(NC=O)cc(-c4ccccc4)cn23)cc(OC)c1OC -13.1%, COc1cc(-c2cnc3c(NC=O)cc(-c4ccccc4Cl)cn23)cc(OC)c1OC 6.09%, O=C(O)c1cccc(N2C(=O)CSC2c2c(F)cccc2Cl)c1 (stereo not given) 15.6%, Cc1cc(C)c(NC(=O)c2ccc(S(=O)(=O)N(C)C)cc2)c(C)n1 -8.4%, OC[C@@H]1CN(Cc2ccccc2)C[C@H](n2cnc3c(NCc4ccco4)ncnc32)O1 -12.2%, CN(C)c1ncnc2c1ncn2C1OC(CO)C(O)C1O (stereo not given) -12.4%, CS(=O)(=O)N1CCCC(C(=O)NCc2ccccn2)C1 (stereo not given) 0.592%, COc1ccc(CN(C)C[C@@H]2OCCCC[C@H](C)Oc3ccc(NS(C)(=O)=O)cc3C(=O)N([C@@H](C)CO)C[C@@H]2C)cc1 7.45%, C[C@@H]1CN([C@H](C)CO)C(=O)c2cc(C#CC(C)(C)O)cnc2O[C@H]1CN(C)C(=O)c1ccccc1F 1.87%, Cc1ccc(-c2cnc3c(c2)C(=O)N([C@@H](C)CO)C[C@@H](C)[C@H](CN(C)C)O3)cc1 16.7%, Cc1noc(C)c1NC(=O)N(C)C[C@H]1Oc2c(NC(=O)c3nc4ccccc4s3)cccc2C(=O)N([C@H](C)CO)C[C@H]1C 20.6%, COc1ccc(S(=O)(=O)N(C)C[C@H]2Oc3c(NS(=O)(=O)c4ccc(C)cc4)cccc3C(=O)N([C@H](C)CO)C[C@H]2C)cc1 9.63%, Cc1nn(C)c(C)c1N1C(=O)c2cccc3c(Br)ccc(c23)C1=O -20.6%, CCC(=O)N1C[C@H](C)[C@@H](OC)CN(C)C(=O)c2cc(NC(=O)Nc3cccc(F)c3)ccc2OC[C@H]1C 4.06%, C[C@H](CO)N1C[C@H](C)[C@@H](CN(C)Cc2ccc(Oc3ccccc3)cc2)Oc2ccc(N(C)C)cc2CC1=O 22.7%, O=C(O)CSCC(=O)NCc1ccc(Cl)cc1Cl -3.56%, Cc1cc(Br)ccc1NC(=O)CN(C)C(=O)CCSc1ccc(F)cc1 34.7%, CC(=O)CS(=O)(=O)c1ccc(Oc2ccc(S(=O)(=O)CC(C)=O)cc2)cc1 35.2%, Cc1ccc(S(=O)(=O)N2CCN(C(=O)N3CCOCC3)CC2)cc1C 3.69%, COc1ccccc1N1CCN(c2ccc(-c3ccccc3)nn2)CC1 -19.4%, CCN(CC)C(=O)CSc1nnc(-c2cccnc2)n1Cc1ccccc1 -13.3%, Cn1c(CO)cnc1SCC(=O)c1ccc(Cl)cc1 6.9%, Cc1ccc(S(=O)(=O)N[C@H]2C=C[C@@H](CC(=O)NCCN3CCCCC3)O[C@H]2CO)cc1 9.77%, Cc1ccc(S(=O)(=O)NC2=NCCCCC2)cc1 -11%, Cc1ccc(S(=O)(=O)N[C@H]2C=C[C@H](CC(=O)NCCN3CCCCC3)O[C@H]2CO)cc1 13.8%, Cc1ccc2c(Cl)cc(Cl)c(OCc3c(C)noc3C)c2n1 24%, COc1ccc(-c2cc(-c3ccccc3)c(C#N)c(S(C)=O)n2)cc1 (stereo not given) -103%, COc1ccc(-n2c(SCC#N)nnc2-c2cccnc2)cc1 -52.4%, O=C(CC(C(=O)O)c1c[nH]c2ccccc12)c1ccccc1 (stereo not given) 26.7%, COc1ccc(-c2cc(C(F)(F)F)nc(S(C)(=O)=O)n2)cc1 -80.1%, CN(NC(=O)c1ccccc1)C1=NS(=O)(=O)c2ccccc21 29.7%, C=CCNS(=O)(=O)c1cccc2cc(C(=O)O)c(O)cc12 -11.3%, CCCCOc1ccc(C(=O)C(CN2CCOCC2)c2ccccc2)cc1 (stereo not given) -71.9% [at 10 µM], O=C(C=Cc1ccccc1)CC(c1ccccc1)N1CCOCC1 (stereo not given) -65.4%, COC(=O)COc1c(/C=C\c2nc(O)c([N+](=O)[O-])c(=O)[nH]2)cccc1OC 7.96%, COc1cccc(C(=O)Nn2cnnc2)c1OC -11.2%, Cc1ccc(N)cc1S(=O)(=O)N(C)C 34.7%, COc1ccc(C(=O)NCCCSC)cc1OC1CCN(C(C)C)CC1 7.64%, C[C@@H]1CN([C@@H](C)CO)C(=O)c2cc(-c3cccc(C#N)c3)cnc2O[C@H]1CN(C)C(=O)c1ccccn1 -9.58%, Cc1cc(C)c(C#N)c(N2CCN(c3ccccc3)CC2)n1 -14.4%, Cc1cc(S(=O)(=O)Nc2ccc3ccccc3c2)c(C)s1 -23.3%, C=CS(=O)(=O)N(Cc1ccccc1Br)[C@H](CO)Cc1ccccc1 -31.4%, C=CCSc1nccc(-c2cc(Cl)sc2Cl)n1 34.1%, O=C1C(Cl)=C(N2CCOCC2)C(=O)N1CCc1ccccc1 11.4%, O=C(CCC1CCCN(C(=O)c2cc(C3CC3)[nH]n2)C1)N1CCN(c2ccccn2)CC1 (stereo not given) 18.2%, CN(C)c1ccnc2sc(C(N)=O)c(N)c12 -20.8%, Cc1noc(C)c1S(=O)(=O)N(C)C[C@H]1Oc2ccc(NS(=O)(=O)c3cccs3)cc2C(=O)N([C@H](C)CO)C[C@H]1C 9.57%, Nc1cc(N)nc(SCC(=O)Nc2ccccc2N2CCOCC2)n1 -30.2%, CCOc1ccc(/C=C/C(=O)Oc2ccccc2)cc1 -2.16%, CCOC(=O)CS(=O)(=O)c1nc(-c2ccccc2)cc(C(F)(F)F)n1 -100%, CSc1cccc(N2CC(C(=O)NCCN3C(=O)S/C(=C\c4cccnc4)C3=O)CC2=O)c1 (stereo not given) 7.23%, CN(C)C(=O)C[C@@H]1CC[C@@H]2[C@H](COC[C@@H](O)CN2C(=O)C2CCOCC2)O1 -7.2% [at 10 µM], CC(C)C#Cc1ccc([C@@H]2[C@H]3CN(C(=O)NC4CCCC4)CC(=O)N3[C@H]2CO)cc1 20.8%, Cc1ccccc1OCC(=O)OCC(=O)NCc1ccc2c(c1)OCO2 -2.91%, CC(=O)Nc1cccc(-c2ccnc3c2CC(C)(C(=O)Nc2ccc4c(c2)OCO4)O3)c1 (stereo not given) 13.7%, O=C(CN(Cc1ccc2c(c1)OCO2)C(=O)CNS(=O)(=O)c1ccccc1)NCc1ccco1 6.43%, Cn1c(SC2=CS(=O)(=O)c3ccccc32)nc2ccccc21 -91.8%, CCOC(=O)CNC(=O)OC1CCN2Cc3ccccc3N=C12 (stereo not given) -16.2%, CN(C)CCNc1oc(COc2ccc(-c3ccccc3)cc2)nc1C#N -99.8%, C[C@H](CO)N1C[C@H](C)[C@@H](CN(C)C(=O)c2ccccn2)Oc2ncc(-c3cccc(C#N)c3)cc2C1=O 1.18%, Cc1nc(N(CCO)C2CCCCC2)c2nnn(Cc3ccccc3)c2n1 -1.58%, C[C@H](NC(=O)C[C@H]1CC[C@@H](NC(=O)C2CC2)[C@H](CO)O1)c1ccccc1 -6.11%, C[C@@H]1CCCCO[C@@H](CN(C)C(=O)c2ccncc2)[C@@H](C)CN([C@H](C)CO)C(=O)c2cc(NC(=O)CCCCCC(=O)Nc3ccccc3N)ccc2O1 -5.98%, O=C(CSc1nc2cc(Cl)ccc2s1)NCC1CCCO1 (stereo not given) 4.04%, COc1ccccc1CNC(=O)C[C@@H]1CC[C@@H]2[C@H](COC[C@H](O)CN2C(=O)Nc2ccc(Cl)cc2)O1 32.8%, CN1CCN(C(=O)C[C@@H]2CC[C@@H]3[C@H](COC[C@H](O)CN3CC3CCCCC3)O2)CC1 -4.22%, Cc1ccc(Nc2nc(-c3c(C)nc4ncccn34)cs2)cc1 -31.5%, Cc1cnc(NC(=O)c2nn(C)cc2[N+](=O)[O-])s1 12.9%, C[C@@H]1CN([C@H](C)CO)C(=O)c2cc(NC(=O)Nc3ccc(F)cc3)ccc2O[C@@H](C)CCCCO[C@@H]1CN(C)C(=O)NC1CCCCC1 2%, CCCc1nc2c(=O)n(C)c(=O)nc-2n(C)n1 -98%, O=C1/C(=C/c2ccccc2[N+](=O)[O-])COc2ccccc21 -86.7%, COc1ccccc1N=C1NC(=O)/C(=C/c2ccc(N(C)C)cc2)S1 -4.74%, O=C1C=CCCN1C(=O)/C=C/c1ccccc1Cl -85%, Cn1nc(C(C)(C)C)cc1NC(=O)C1(C)CCN1C(=O)C1(c2ccccc2)CCCC1 (stereo not given) 1.04%, COc1ccc(-c2onc(C)c2-c2ccc(C(=O)OC(C)C)o2)c(O)c1 14.5%, N#Cc1ccc(CCc2ccccc2)[nH]c1=O 2.14%, NS(=O)(=O)c1ccc(-c2ccc(/C=C3\C(=O)Nc4cc(Cl)ccc43)o2)cc1 -10.5%, O=C(Nc1nc2c(s1)CN(Cc1ccccc1)CC2)c1c(F)cccc1F -21.4%
